Experimental data from PubChem BioAssay.
Unmarked numbers belong to inactive results. Calls of active or inactive are those of the source.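 How the source made its calls, unless noted: active means NADPH fluorescence slope more negative than the mean of all samples by about 3 SD, 99.7% confidence; inactive means the rest.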

biological target: Voltage-gated potassium channel subunit beta-2 (Rattus norvegicus) (UniProt P62483); assay: KvBeta enzyme negative modulators, primary screen, biochemical, NADPH fluorescence (AID 622;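 active means fluorescence slope higher than the sample average by over 3 SD, cut at about -0.22 in these data, passing the limit was not always enough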;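 further: slope of raw intensity against log time taken from 70 to 1610 s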); settings: recombinant KvBeta, 4-cyanobenzaldehyde reduction, at 10 µM, active compounds read high
Sequence (P62483 whole entry, looked up): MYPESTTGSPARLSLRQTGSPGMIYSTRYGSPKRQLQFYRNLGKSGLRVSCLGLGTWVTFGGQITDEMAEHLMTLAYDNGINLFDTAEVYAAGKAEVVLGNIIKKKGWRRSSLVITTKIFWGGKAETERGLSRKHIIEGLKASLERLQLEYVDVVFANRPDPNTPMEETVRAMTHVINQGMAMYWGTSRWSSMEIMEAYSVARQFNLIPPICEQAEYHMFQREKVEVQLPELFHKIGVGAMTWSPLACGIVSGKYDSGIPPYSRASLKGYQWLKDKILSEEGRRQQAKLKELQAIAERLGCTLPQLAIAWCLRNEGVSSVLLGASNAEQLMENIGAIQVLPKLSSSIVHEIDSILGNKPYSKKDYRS

Going from `CC(=O)c1c(C)[nH]c(C(=O)Nc2ccc3c(c2)OCCO3)c1C` to `CC(=O)c1cc2c(=O)c3cc(C)ccc3oc2nc1C`, the fluorescence slope rises from -0.596 to -0.346.

First: O=c1cc(-c2ccccc2)[nH]c2nc3ccccc3n12
Second: CC(C(=O)c1ccccc1)n1cnc2ccccc2c1=O (stereo not given)
The fluorescence slope of the first is higher: -0.422 for the first, -0.525 for the second.

Compared with `Cc1cccc(-n2c(Cc3cc(=O)[nH]c(=O)[nH]3)nnc2SCC(=O)NCc2ccco2)c1`, `COc1cccc(-n2nnnc2SCC(=O)NCc2ccco2)c1` is lower in fluorescence slope: -0.529 for the first, -0.548 for the second.

First: O=C(COc1nnc2ccccn12)N1CCN(S(=O)(=O)c2ccccc2)CC1
Second: Nc1nnc(SCC(=O)N2CCN(c3ccccc3)CC2)n1-c1ccccc1
The fluorescence slope of the first is higher: -0.405 for the first, -0.572 for the second.

First: Cc1cc(N2C(=O)C3C4C=CC(C4)C3C2=O)ccc1Br (stereo not given)
Second: CCCC1(C(=O)OCC)NC(c2ccc(N(C)C)cc2)C2C(=O)N(c3ccccc3)C(=O)C21 (stereo not given)
The fluorescence slope of the first is lower: -0.502 for the first, -0.465 for the second.

First: Cc1ccc(S(=O)(=O)N(CC(=O)N2CCOCC2)CC(=O)N2CCOCC2)cc1
Second: O=C(Nc1ccccc1C(=O)N1CCCCCC1)c1cccc(S(=O)(=O)N2CCOCC2)c1
The fluorescence slope of the first is higher: -0.486 for the first, -0.572 for the second.

Going from `COc1ccc(C2=NOC(C(=O)NCc3ccc(F)cc3)C2)cc1OC` (stereo not given) to `COc1ccc(C(NC(=O)c2ccco2)c2ccc(OC)c(OC)c2)cc1` (stereo not given), the fluorescence slope rises from -0.493 to -0.326.

First: COCCCNS(=O)(=O)c1ccc2c(c1)CCN2C(C)=O
Second: O=S(=O)(NC1=NCCC1)c1cccs1
The fluorescence slope of the first is lower: -0.578 for the first, -0.353 for the second.

Compared with `CCC(C)N=C1SCC(C)(/C=N/O)S1` (stereo not given), `CCOC(=O)c1c(NC(=O)CSc2nnc(-c3cccnc3)o2)sc(C)c1C` is higher in fluorescence slope: -0.55 for the first, -0.484 for the second.

First: COc1ccc(-c2noc(CCC(=O)Nc3nc4ccccc4s3)n2)cc1
Second: CCOC(=O)c1cccc(NC(=O)CCn2nnc3ccccc32)c1
The fluorescence slope of the first is lower: -0.586 for the first, -0.457 for the second.

First: Cc1nnc(SCC(=O)Nc2ccc3c4c(cccc24)CC3)n1C
Second: COc1ccc(NC(=O)CSc2nnc(-c3ccncc3)n2CC2CCCO2)c(OC)c1 (stereo not given)
The fluorescence slope of the first is higher: -0.24 for the first, -0.575 for the second.

First: CCCCCC1NC(=O)NC1CCCCCC(=O)O (stereo not given)
Second: CCOC(=O)C1=C(Cn2cnc3ccccc32)NC(=O)NC1c1cc(C)ccc1C (stereo not given)
The fluorescence slope of the first is lower: -0.577 for the first, -0.461 for the second.

First: COc1cc(OC)c(C(=O)Nc2ncn[nH]2)cc1OC
Second: COc1ccc(Cc2nn3c(-c4cc(OC)c(OC)c(OC)c4)nnc3s2)cc1
The fluorescence slope of the first is lower: -0.537 for the first, -0.254 for the second.

Compared with `CCOC(=O)c1ccccc1NC(=O)COC(=O)C1=COCCO1`, `O=C(COC(=O)C1=COCCO1)Nc1ccccc1Oc1ccccc1` is lower in fluorescence slope: -0.286 for the first, -0.541 for the second.

Compared with `CCN(Cc1nc2cc(OC)c(OC)cc2c(=O)[nH]1)C(=O)c1ccc(S(=O)(=O)N(C)C)cc1`, `C=CCn1c(C)cc(C(=O)CSc2nc3ccccc3c(=O)[nH]2)c1C` is lower in fluorescence slope: -0.399 for the first, -0.52 for the second.

Going from `Cc1nc(NC(=O)C2CC3CCCC(C2)C3=O)sc1C` (stereo not given) to `O=C(OCC(=O)N1CCCC1)c1cncc(Br)c1`, the fluorescence slope rises from -0.581 to -0.207.

Compared with `O=C(CSc1nc(-c2ccco2)cc(C(F)(F)F)n1)N1CCCc2ccccc21`, `Clc1ccc(Cl)c(-c2nn3c(COc4ccccc4)nnc3s2)c1` is higher in fluorescence slope: -0.585 for the first, -0.546 for the second.

Going from `O=c1oc2ccccc2n1CCc1ccccc1` to `O=C(O)C1CC(=O)N(Cc2ccccc2)C1` (stereo not given), the fluorescence slope falls from -0.522 to -0.526.

Going from `CS(=O)(=O)N(CC(=O)O)c1cccc(Cl)c1` to `CC(C(=O)Oc1ccc2c(c1)OCO2)N1C(=O)c2ccccc2C1=O` (stereo not given), the fluorescence slope falls from -0.544 to -0.609.

`C#CC(CO)N(CCN(Cc1ccccc1)C(C#C)CO)Cc1ccccc1` (stereo not given) showed a fluorescence slope of -0.329.

`c1ccc(-c2cn3cccnc3n2)cc1` was tested, and the fluorescence slope was -0.0209 (active).

biological target: Voltage-gated potassium channel subunit beta-2 (Rattus norvegicus) (UniProt P62483); assay: KvBeta positive modulators, primary screen, biochemical, NADPH fluorescence (AID 623); settings: Recombinant KvBeta, NADPH fluorescence decrease slope, 10 min; at 10 µM; active compounds read low;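 further: fluorescence intensity change per second fitted from 20 to 320 s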

Compared with `CC(=O)c1c(C)[nH]c(C(=O)Nc2ccc3c(c2)OCCO3)c1C`, `CC(=O)c1cc2c(=O)c3cc(C)ccc3oc2nc1C` is lower in NADPH fluorescence slope: 6.7e-06 for the first, 5.2e-06 for the second.

Going from `O=c1cc(-c2ccccc2)[nH]c2nc3ccccc3n12` to `CC(C(=O)c1ccccc1)n1cnc2ccccc2c1=O` (stereo not given), the NADPH fluorescence slope falls from 2.4e-05 to -1.2e-05.

Going from `Cc1cccc(-n2c(Cc3cc(=O)[nH]c(=O)[nH]3)nnc2SCC(=O)NCc2ccco2)c1` to `COc1cccc(-n2nnnc2SCC(=O)NCc2ccco2)c1`, the NADPH fluorescence slope rises from -4.9e-05 to -2.6e-05.

Going from `O=C(COc1nnc2ccccn12)N1CCN(S(=O)(=O)c2ccccc2)CC1` to `Nc1nnc(SCC(=O)N2CCN(c3ccccc3)CC2)n1-c1ccccc1`, the NADPH fluorescence slope rises from -9.3e-05 to -3.7e-05.

Compared with `Cc1cc(N2C(=O)C3C4C=CC(C4)C3C2=O)ccc1Br` (stereo not given), `CCCC1(C(=O)OCC)NC(c2ccc(N(C)C)cc2)C2C(=O)N(c3ccccc3)C(=O)C21` (stereo not given) is lower in NADPH fluorescence slope: -5.3e-05 for the first, -6.2e-05 for the second.

Compared with `Cc1ccc(S(=O)(=O)N(CC(=O)N2CCOCC2)CC(=O)N2CCOCC2)cc1`, `O=C(Nc1ccccc1C(=O)N1CCCCCC1)c1cccc(S(=O)(=O)N2CCOCC2)c1` is lower in NADPH fluorescence slope: -1.3e-05 for the first, -2.1e-05 for the second.

First: COc1ccc(C2=NOC(C(=O)NCc3ccc(F)cc3)C2)cc1OC (stereo not given)
Second: COc1ccc(C(NC(=O)c2ccco2)c2ccc(OC)c(OC)c2)cc1 (stereo not given)
The NADPH fluorescence slope of the first is higher: 4.2e-05 for the first, -6.7e-05 for the second.

Going from `COCCCNS(=O)(=O)c1ccc2c(c1)CCN2C(C)=O` to `O=S(=O)(NC1=NCCC1)c1cccs1`, the NADPH fluorescence slope falls from 1.1e-05 to -4.6e-05.

Compared with `CCC(C)N=C1SCC(C)(/C=N/O)S1` (stereo not given), `CCOC(=O)c1c(NC(=O)CSc2nnc(-c3cccnc3)o2)sc(C)c1C` is higher in NADPH fluorescence slope: -6.5e-05 for the first, 4.4e-06 for the second.

Compared with `COc1ccc(-c2noc(CCC(=O)Nc3nc4ccccc4s3)n2)cc1`, `CCOC(=O)c1cccc(NC(=O)CCn2nnc3ccccc32)c1` is higher in NADPH fluorescence slope: -3.6e-05 for the first, -2.8e-05 for the second.

First: Cc1nnc(SCC(=O)Nc2ccc3c4c(cccc24)CC3)n1C
Second: COc1ccc(NC(=O)CSc2nnc(-c3ccncc3)n2CC2CCCO2)c(OC)c1 (stereo not given)
The NADPH fluorescence slope of the first is lower: -4.5e-05 for the first, -1.2e-05 for the second.

Going from `CCCCCC1NC(=O)NC1CCCCCC(=O)O` (stereo not given) to `CCOC(=O)C1=C(Cn2cnc3ccccc32)NC(=O)NC1c1cc(C)ccc1C` (stereo not given), the NADPH fluorescence slope rises from -5.6e-05 to -1.9e-05.

Going from `COc1cc(OC)c(C(=O)Nc2ncn[nH]2)cc1OC` to `COc1ccc(Cc2nn3c(-c4cc(OC)c(OC)c(OC)c4)nnc3s2)cc1`, the NADPH fluorescence slope rises from -0.000156 to -2.7e-05.

First: CCOC(=O)c1ccccc1NC(=O)COC(=O)C1=COCCO1
Second: O=C(COC(=O)C1=COCCO1)Nc1ccccc1Oc1ccccc1
The NADPH fluorescence slope of the first is lower: -3.3e-05 for the first, -2.5e-05 for the second.

Going from `CCN(Cc1nc2cc(OC)c(OC)cc2c(=O)[nH]1)C(=O)c1ccc(S(=O)(=O)N(C)C)cc1` to `C=CCn1c(C)cc(C(=O)CSc2nc3ccccc3c(=O)[nH]2)c1C`, the NADPH fluorescence slope rises from -0.000108 to -3.3e-05.

Going from `Cc1nc(NC(=O)C2CC3CCCC(C2)C3=O)sc1C` (stereo not given) to `O=C(OCC(=O)N1CCCC1)c1cncc(Br)c1`, the NADPH fluorescence slope rises from -4.4e-05 to -2.4e-05.

First: O=C(CSc1nc(-c2ccco2)cc(C(F)(F)F)n1)N1CCCc2ccccc21
Second: Clc1ccc(Cl)c(-c2nn3c(COc4ccccc4)nnc3s2)c1
The NADPH fluorescence slope of the first is higher: -2.5e-05 for the first, -2.8e-05 for the second.

Compared with `O=c1oc2ccccc2n1CCc1ccccc1`, `O=C(O)C1CC(=O)N(Cc2ccccc2)C1` (stereo not given) is higher in NADPH fluorescence slope: -0.000209 for the first, -0.00016 for the second.

Going from `CS(=O)(=O)N(CC(=O)O)c1cccc(Cl)c1` to `CC(C(=O)Oc1ccc2c(c1)OCO2)N1C(=O)c2ccccc2C1=O` (stereo not given), the NADPH fluorescence slope rises from -0.00014 to -2.3e-05.

Compared with `c1ccc(-c2cn3cccnc3n2)cc1`, `C#CC(CO)N(CCN(Cc1ccccc1)C(C#C)CO)Cc1ccccc1` (stereo not given) is lower in NADPH fluorescence slope: -3.7e-06 for the first, -5.4e-05 for the second.
